# Inconclusive results are not listed. Active and inactive are the calls of the source. Rule for the calls: active = hit-call score of the fitted dose curve at least 0.9, where 1 is the maximum; inconclusive = response in the unintended direction; inactive = score below 0.9.
# Legend:
# [1] = target: bovine Estrogen Receptor (ER), ESR1 (gene 407238) (UniProt P49884); experiment: NVS_NR_bER: NovaScreen (NVS) Nuclear Receptor Binding Assay for bovine Estrogen Receptor (ER) (AID 2283345);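 note: actives lower the bound radioligand count which means they displace the ER ligand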
# Chain of bovine Estrogen Receptor (ER), ESR1 (gene 407238) (P49884 whole entry, looked up): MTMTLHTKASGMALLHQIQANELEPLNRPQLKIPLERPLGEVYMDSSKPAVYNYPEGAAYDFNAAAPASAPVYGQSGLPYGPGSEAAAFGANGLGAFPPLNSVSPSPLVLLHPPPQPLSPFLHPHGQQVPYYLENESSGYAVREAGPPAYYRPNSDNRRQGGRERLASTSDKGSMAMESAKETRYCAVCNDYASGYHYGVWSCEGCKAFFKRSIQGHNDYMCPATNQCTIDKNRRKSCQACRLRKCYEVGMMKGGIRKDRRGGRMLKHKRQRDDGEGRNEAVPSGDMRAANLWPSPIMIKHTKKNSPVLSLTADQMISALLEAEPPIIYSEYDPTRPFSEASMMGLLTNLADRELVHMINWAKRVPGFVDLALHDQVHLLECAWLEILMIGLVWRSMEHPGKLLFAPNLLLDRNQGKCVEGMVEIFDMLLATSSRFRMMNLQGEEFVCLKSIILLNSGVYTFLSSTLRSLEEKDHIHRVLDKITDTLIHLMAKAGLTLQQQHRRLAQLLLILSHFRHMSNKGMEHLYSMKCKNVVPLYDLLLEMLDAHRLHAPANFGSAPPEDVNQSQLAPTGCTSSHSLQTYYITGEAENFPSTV
# Outline: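 Cell-free radioligand binding with bovine uterine membrane extracts, read 18 hours after dosing by scintillation counting. Loss of signal versus DMSO baseline indicates displacement. Primary screen run in duplicate at 25 uM, actives followed in concentration series.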
# [2] = target: Estrogen receptor (Homo sapiens) (UniProt P03372); experiment: NVS_NR_hER: NovaScreen (NVS) Nuclear Receptor Binding Assay for human Estrogen Receptor (ER) (AID 2283348)
# Chain of Estrogen receptor (Homo sapiens) (P03372 whole entry, looked up): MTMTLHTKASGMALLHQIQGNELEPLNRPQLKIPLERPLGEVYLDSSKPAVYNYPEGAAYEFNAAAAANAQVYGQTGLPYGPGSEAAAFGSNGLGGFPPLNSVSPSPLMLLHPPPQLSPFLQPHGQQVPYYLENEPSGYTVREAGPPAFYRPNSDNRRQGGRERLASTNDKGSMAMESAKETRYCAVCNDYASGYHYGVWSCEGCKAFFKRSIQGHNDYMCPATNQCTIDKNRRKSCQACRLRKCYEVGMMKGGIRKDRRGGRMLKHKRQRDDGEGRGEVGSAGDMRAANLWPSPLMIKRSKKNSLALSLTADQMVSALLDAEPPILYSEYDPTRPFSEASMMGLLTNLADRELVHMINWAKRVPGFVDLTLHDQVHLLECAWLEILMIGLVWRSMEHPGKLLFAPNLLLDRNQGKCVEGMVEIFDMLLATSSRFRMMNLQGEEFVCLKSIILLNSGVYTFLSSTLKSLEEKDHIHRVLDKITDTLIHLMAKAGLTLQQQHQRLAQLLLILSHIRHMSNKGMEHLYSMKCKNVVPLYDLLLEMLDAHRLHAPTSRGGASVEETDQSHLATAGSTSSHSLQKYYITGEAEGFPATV
# Outline: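 Scintillation signal from bound radioligand was measured 18 hours after chemical addition to cell-free MCF7 protein extracts, with DMSO as baseline. Activity was scored as signal loss; compounds ran first at 25 uM in duplicate.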
# [3] = NVS_IC_rCaBTZCHL: NovaScreen (NVS) Ion Channel Assay for Calcium Channel, Type L, Benzothiazepine Site (CaBTZCHL) (AID 2283337)
# Outline: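 Scintillation counting of filter-bound radioligand gave the read-out, with reduced binding versus DMSO scored as activity. Membranes came from rat cortex and were read 1.5 h after compound addition. Chemicals were screened first in duplicate at 25 uM.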
# [4] = target: rat Gamma-Aminobutyric Acid Type A Receptor BDZ, alpha 6 site (GABARa6), Gabra6 (gene 29708) (UniProt P30191); experiment: NVS_LGIC_rGABARa6: NovaScreen (NVS) Ligand-Gated Ion Channel Assay for rat Gamma-Aminobutyric Acid Type A Receptor BDZ, alpha 6 site (GABARa6) (AID 2283339)
# Chain of rat Gamma-Aminobutyric Acid Type A Receptor BDZ, alpha 6 site (GABARa6), Gabra6 (gene 29708) (P30191 whole entry, looked up): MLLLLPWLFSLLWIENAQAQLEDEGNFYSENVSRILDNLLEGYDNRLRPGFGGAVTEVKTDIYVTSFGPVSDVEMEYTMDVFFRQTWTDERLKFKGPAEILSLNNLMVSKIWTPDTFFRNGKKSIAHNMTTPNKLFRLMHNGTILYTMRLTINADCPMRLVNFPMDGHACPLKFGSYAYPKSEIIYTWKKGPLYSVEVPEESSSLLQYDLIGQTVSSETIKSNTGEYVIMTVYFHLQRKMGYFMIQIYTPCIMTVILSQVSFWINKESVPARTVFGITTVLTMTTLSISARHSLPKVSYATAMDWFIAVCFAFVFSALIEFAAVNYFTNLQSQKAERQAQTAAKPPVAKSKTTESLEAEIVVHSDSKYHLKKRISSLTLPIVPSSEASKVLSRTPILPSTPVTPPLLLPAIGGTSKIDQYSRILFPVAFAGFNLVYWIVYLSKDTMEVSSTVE
# Method: NVS_LGIC_rGABARa6 is a biochemical, single-readout assay that uses extracted gene-proteins from Rat cerebellar membranes in a tissue-based cell-free assay. Measurements were taken 1 hour after chemical dosing in a 48-well plate.NVS_LGIC_rGABARa6 is one of one assay component(s) measured or calculated from the NVS_LGIC_rGABARa6 assay. It is designed to make measurements of radioligand binding, a form of binding reporter, as detected with scintillation counting signals by Filter-based radiodetection technology.Data from the assay component NVS_LGIC_rGABARa6 was analyzed into 1 assay endpoint. This assay endpoint, NVS_LGIC_rGABARa6, was analyzed in the positive analysis fitting direction relative to DMSO as the negative control and baseline of activity. Using a type of binding reporter, loss-of-signal activity can be used to understand changes in the binding as they relate to the gene Gabra6. Furthermore, this assay endpoint can be referred to as a primary readout, because the performed assay has only produced 1 assay endpoint. To generalize the intended target to other relatable targets, this assay endpoint is annotated to the ion channel intended target family, where the subfamily is ligand-gated ion channel. […]
# [5] = target: rat Glutamate, MK-801 Agonist Site (GluNMDA_MK801), Grin1 (gene 24408) (UniProt P35439); experiment: NVS_LGIC_rGluNMDA_MK801_Agonist: NovaScreen (NVS) Ligand-Gated Ion Channel Assay for rat Glutamate, MK-801 Agonist Site (GluNMDA_MK801) (AID 2283340)
# Outline: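 Radioligand binding at MK-801 site in rat forebrain membranes, 1.5 h incubation, filter-based scintillation counting. Initially 25 uM in duplicate; actives then run in concentration-response up to 50 uM, fitted for gain of signal versus DMSO.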
# [6] = target: chimpanzee Androgen Receptor (AR), AR (gene 747460) (UniProt O97775); experiment: NVS_NR_cAR: NovaScreen (NVS) Nuclear Receptor Binding Assay for chimpanzee Androgen Receptor (AR) (AID 2283346);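 note: radioligand displacement from AR measured by scintillation counting in a cell-free assay; a loss of bound radioligand signal versus DMSO counts as binding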
# Chain of chimpanzee Androgen Receptor (AR), AR (gene 747460) (O97775 whole entry, looked up): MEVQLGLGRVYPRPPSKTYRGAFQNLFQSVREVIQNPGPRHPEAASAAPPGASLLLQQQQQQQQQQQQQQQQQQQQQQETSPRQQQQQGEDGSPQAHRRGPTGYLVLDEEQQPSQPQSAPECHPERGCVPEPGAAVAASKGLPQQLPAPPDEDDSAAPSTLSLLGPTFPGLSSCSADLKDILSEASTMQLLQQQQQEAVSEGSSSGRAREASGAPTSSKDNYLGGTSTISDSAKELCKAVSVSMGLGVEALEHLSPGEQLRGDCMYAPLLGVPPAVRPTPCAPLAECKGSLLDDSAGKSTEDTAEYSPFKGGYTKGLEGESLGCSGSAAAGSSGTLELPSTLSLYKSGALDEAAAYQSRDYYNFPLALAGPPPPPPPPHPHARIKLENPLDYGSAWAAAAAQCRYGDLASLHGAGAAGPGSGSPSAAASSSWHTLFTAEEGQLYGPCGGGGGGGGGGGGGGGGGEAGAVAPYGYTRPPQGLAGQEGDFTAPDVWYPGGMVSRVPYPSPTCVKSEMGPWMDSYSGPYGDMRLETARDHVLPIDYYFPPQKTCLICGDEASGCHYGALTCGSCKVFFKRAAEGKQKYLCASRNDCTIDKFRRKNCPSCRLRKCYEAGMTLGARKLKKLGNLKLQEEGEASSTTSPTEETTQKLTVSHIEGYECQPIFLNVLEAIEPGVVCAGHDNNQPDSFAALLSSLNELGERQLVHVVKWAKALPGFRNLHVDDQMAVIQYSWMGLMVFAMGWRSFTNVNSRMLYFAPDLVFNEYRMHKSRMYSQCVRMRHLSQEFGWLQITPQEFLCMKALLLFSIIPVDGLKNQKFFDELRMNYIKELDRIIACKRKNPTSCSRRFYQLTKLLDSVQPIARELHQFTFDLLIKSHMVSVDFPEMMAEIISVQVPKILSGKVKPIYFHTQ
# Outline: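 Cell-free competition binding with insect-cell (Sf9/Sf21) extracted chimpanzee AR; scintillation signal from lysate at 72 h. Screened in duplicate at 25 uM, then concentration-response for actives; fitting relative to DMSO.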
# [7] = target: human Constitutive Androstane Receptor (CAR), NR1I3 (gene 9970) (UniProt Q14994); experiment: NVS_NR_hCAR_Antagonist: NovaScreen (NVS) Nuclear Receptor Binding Assay for human Constitutive Androstane Receptor Antagonism (CAR) (AID 2283344)
# Chain of human Constitutive Androstane Receptor (CAR), NR1I3 (gene 9970) (Q14994 whole entry, looked up): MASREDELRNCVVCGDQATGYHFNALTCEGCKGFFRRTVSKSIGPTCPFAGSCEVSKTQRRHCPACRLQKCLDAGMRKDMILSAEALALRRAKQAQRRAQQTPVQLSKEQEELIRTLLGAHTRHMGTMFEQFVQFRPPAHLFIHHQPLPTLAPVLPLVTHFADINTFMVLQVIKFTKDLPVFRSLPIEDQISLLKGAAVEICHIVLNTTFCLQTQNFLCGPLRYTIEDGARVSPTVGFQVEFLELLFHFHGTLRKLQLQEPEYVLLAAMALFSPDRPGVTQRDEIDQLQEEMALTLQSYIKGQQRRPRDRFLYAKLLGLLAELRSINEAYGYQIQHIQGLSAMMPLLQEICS
# Outline: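 Cell-free TR-FRET binding read 1 h after dosing, antagonist mode; loss of signal versus DMSO baseline. Primary screen in duplicate at a single 25 uM; actives retested in concentration series.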
# [8] = system: guinea pig Histamine Receptor (H2), gene 100729734; experiment: NVS_GPCR_gH2: NovaScreen (NVS) G Protein-Coupled Receptor Assay for guinea pig Histamine Receptor (H2) (AID 2283342)
# Outline: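 Radioligand displacement on guinea pig striatal membranes, 1 h after dosing, filter-based scintillation counting; loss of signal versus DMSO. Single-point screen at 25 uM in duplicate, then concentration-response up to 50 uM.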
# [9] = target: bovine Gamma-Aminobutyric Acid Type A Receptor Agonist (GABAR Agonist), GABRA1 (gene 780973) (UniProt P08219); experiment: NVS_LGIC_bGABAR_Agonist: NovaScreen (NVS) Ligand-Gated Ion Channel Assay for bovine Gamma-Aminobutyric Acid Type A Receptor Agonist (GABAR Agonist) (AID 2283338)
# Chain of bovine Gamma-Aminobutyric Acid Type A Receptor Agonist (GABAR Agonist), GABRA1 (gene 780973) (P08219 whole entry, looked up): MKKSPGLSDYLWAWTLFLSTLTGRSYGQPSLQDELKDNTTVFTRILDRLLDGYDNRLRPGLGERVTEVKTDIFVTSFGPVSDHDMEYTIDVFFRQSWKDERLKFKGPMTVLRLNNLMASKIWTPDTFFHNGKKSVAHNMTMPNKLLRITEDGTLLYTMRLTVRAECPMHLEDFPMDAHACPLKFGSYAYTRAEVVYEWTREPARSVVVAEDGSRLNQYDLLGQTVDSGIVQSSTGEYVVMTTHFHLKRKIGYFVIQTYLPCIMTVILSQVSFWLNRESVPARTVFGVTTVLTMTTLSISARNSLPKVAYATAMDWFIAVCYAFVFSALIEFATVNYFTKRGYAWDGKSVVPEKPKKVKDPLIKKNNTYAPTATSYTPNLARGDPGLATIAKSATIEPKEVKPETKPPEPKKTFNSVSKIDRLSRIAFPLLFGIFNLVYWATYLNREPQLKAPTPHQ
# Outline: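 Radioligand binding to bovine cerebellar membranes in agonist format, read by filter-based scintillation counting after 1 h. Primary screen in duplicate at 25 uM, with actives followed in concentration series. Gain of signal versus DMSO.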
# [10] = target: Bile acid receptor (Homo sapiens) (UniProt Q96RI1); experiment: NVS_NR_hFXR_Agonist: NovaScreen (NVS) Nuclear Receptor Binding Assay for human Farnesoid X Receptor Agonism (FXR) (AID 2283347)
# Chain of Bile acid receptor (Homo sapiens) (Q96RI1 whole entry, looked up): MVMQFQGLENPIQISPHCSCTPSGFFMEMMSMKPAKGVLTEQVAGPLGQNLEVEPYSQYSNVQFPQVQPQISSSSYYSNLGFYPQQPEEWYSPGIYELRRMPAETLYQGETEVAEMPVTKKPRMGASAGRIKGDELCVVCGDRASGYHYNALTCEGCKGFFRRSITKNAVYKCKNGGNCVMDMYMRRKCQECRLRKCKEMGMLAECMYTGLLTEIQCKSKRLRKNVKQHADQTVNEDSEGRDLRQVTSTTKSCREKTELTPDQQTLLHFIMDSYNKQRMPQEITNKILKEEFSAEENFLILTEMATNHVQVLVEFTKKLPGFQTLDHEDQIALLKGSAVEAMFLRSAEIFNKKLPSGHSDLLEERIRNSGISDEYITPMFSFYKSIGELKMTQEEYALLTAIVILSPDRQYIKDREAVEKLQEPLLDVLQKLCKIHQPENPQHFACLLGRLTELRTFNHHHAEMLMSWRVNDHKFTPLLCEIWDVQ
# Outline: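 Cell-free TR-FRET binding assay with extracted human FXR protein, agonist format, read 1 h after dosing. Primary screen at 25 uM single concentration in duplicate, actives retested in concentration series; gain of signal versus DMSO.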
smiles,measurement,setting,value
O=c1n(Cl)c(=O)n(Cl)c(=O)n1Cl,outcome,[1],inactive
CC1(C)C(C=C(Cl)Cl)C1C(=O)OC(C#N)c1cccc(Oc2ccccc2)c1 (stereo unspecified),outcome,[1],inactive
same,outcome,[2],inactive
CCCCC(O)(Cn1cncn1)c1ccc(Cl)cc1Cl (stereo unspecified),outcome,[3],inactive
same,AC50,[4],1.89 µM (active)
same,outcome,[5],inactive
same,outcome,[1],inactive
same,AC50,[6],25 µM (active)
C=C(C)CN(CC)c1c([N+](=O)[O-])cc(C(F)(F)F)cc1[N+](=O)[O-],outcome,[7],inactive
same,outcome,[6],inactive
CN=C=S,outcome,[7],inactive
same,outcome,[1],inactive
COC(=O)NS(=O)(=O)c1ccc(N)cc1,outcome,[7],inactive
CS(=O)(=O)c1ccc(C(=O)C2C(=O)CCCC2=O)c([N+](=O)[O-])c1,AC50,[6],17.6 µM (active)
CCCCC(C#N)(Cn1cncn1)c1ccc(Cl)cc1 (stereo unspecified),outcome,[3],inactive
same,AC50,[8],29.7 µM (active)
same,outcome,[7],inactive
same,outcome,[1],inactive
same,outcome,[2],inactive
COCC(=O)N(c1c(C)cccc1C)C(C)C(=O)OC (stereo unspecified),outcome,[7],inactive
Nc1cnn(-c2ccccc2)c(=O)c1Cl,outcome,[9],inactive
same,outcome,[2],inactive
CCSC(=O)N1CCCCCC1,outcome,[2],inactive
CCCN(CC)CC1COC2(CCC(C(C)(C)C)CC2)O1 (stereo unspecified),AC50,[3],9.84 µM (active)
same,AC50,[8],9.65 µM (active)
CC(C)Oc1cccc(NC(=O)c2ccccc2C(F)(F)F)c1,outcome,[7],inactive
same,outcome,[1],inactive
Cc1c(COC(=O)[C@@H]2[C@H](/C=C(\Cl)C(F)(F)F)C2(C)C)cccc1-c1ccccc1,outcome,[2],inactive
CC(C)C1(C)N=C(c2ncccc2C(=O)O)NC1=O (stereo unspecified),outcome,[7],inactive
CSC(=O)c1c(C(F)F)nc(C(F)(F)F)c(C(=O)SC)c1CC(C)C,outcome,[8],inactive
CS(=O)(=O)c1cc(C(F)(F)F)ccc1C(=O)c1cnoc1C1CC1,outcome,[1],inactive
CCOP(=O)(OCC)Oc1nc(Cl)c(Cl)cc1Cl,AC50,[7],16.1 µM (active)
Cn1c(-c2ccccc2)cc(-c2ccccc2)[n+]1C,AC50,[3],33.3 µM (active)
same,outcome,[8],inactive
COP(=S)(OC)SCn1nnc2ccccc2c1=O,outcome,[7],inactive
same,AC50,[6],16.1 µM (active)
CCCCOCN(C(=O)CCl)c1c(CC)cccc1CC,AC50,[7],14.6 µM (active)
same,outcome,[6],inactive
CC(C)(C)C(=O)C(Oc1ccc(Cl)cc1)n1cncn1 (stereo unspecified),outcome,[8],inactive
same,outcome,[7],inactive
same,outcome,[1],inactive
same,AC50,[6],19.6 µM (active)
same,outcome,[2],inactive
COC(=O)N(C(=O)N1CO[C@@]2(C(=O)OC)Cc3cc(Cl)ccc3C2=N1)c1ccc(OC(F)(F)F)cc1,outcome,[6],inactive
CCOc1nc(F)cc2nc(S(=O)(=O)Nc3c(Cl)cccc3Cl)nn12,outcome,[7],inactive
same,outcome,[10],inactive
CCC(C)n1c(=O)[nH]c(C)c(Br)c1=O (stereo unspecified),outcome,[7],inactive
CCN(CC)c1nc(C)cc(OP(=S)(OC)OC)n1,outcome,[2],inactive
N#Cc1c(Cl)cccc1Cl,outcome,[7],inactive
same,outcome,[1],inactive
CC1(C)CCC(=Cc2ccc(Cl)cc2)C1(O)Cn1cncn1 (stereo unspecified),AC50,[6],0.672 µM (active)
CCOc1cc(C(C)(C)C)ccc1C1COC(c2c(F)cccc2F)=N1 (stereo unspecified),outcome,[7],inactive
CC(C)NC(=O)N1CC(=O)N(c2cc(Cl)cc(Cl)c2)C1=O,outcome,[7],inactive
N#Cc1c[nH]cc1-c1cccc2c1OC(F)(F)O2,outcome,[1],inactive
CCOC(=O)C(C)OC(=O)c1cc(Oc2ccc(C(F)(F)F)cc2Cl)ccc1[N+](=O)[O-] (stereo unspecified),outcome,[7],inactive
same,outcome,[1],inactive
CC(C)=CC1C(C(=O)OCc2coc(Cc3ccccc3)c2)C1(C)C (stereo unspecified),outcome,[7],inactive
same,outcome,[1],inactive
same,outcome,[2],inactive
O=C1C2CC=CCC2C(=O)N1SC(Cl)(Cl)Cl (stereo unspecified),outcome,[7],inactive
COC(=O)c1c(C(F)F)nc(C(F)(F)F)c(C2=NCCS2)c1CC(C)C,outcome,[7],inactive
COP(=S)(OC)Oc1ccc([N+](=O)[O-])c(C)c1,outcome,[7],inactive
same,outcome,[1],inactive
same,AC50,[6],5.29 µM (active)
CCN(CC)C(=O)C(C)Oc1cccc2ccccc12 (stereo unspecified),AC50,[7],34.2 µM (active)
same,AC50,[6],11.5 µM (active)
OC(c1ccc(Cl)cc1)(c1ccc(Cl)cc1)C(Cl)(Cl)Cl,outcome,[1],inactive
same,outcome,[2],inactive
CCNP(=S)(OC)O/C(C)=C/C(=O)OC(C)C (stereo unspecified),AC50,[8],16.1 µM (active)
CNC(=O)Oc1cccc2ccccc12,outcome,[7],inactive
same,outcome,[2],inactive

# Source: PubChem BioAssay (EPA / NIEHS)
